Screening results: PubChem BioAssay, National Center for Advancing Translational Sciences (NCATS)
Most compounds without a hit are left out; they make up all but 7.3% or so of the library.
Tau fibril FP: qHTS for Inhibitors of Tau Fibril Formation, Fluorescence Polarization; AID 1468, 2008; Microtubule-associated protein tau (Homo sapiens), P10636; Potency, µM (titrated, usually from 57.7 µM), most hits filed as inhibitors; actives 0.39% (n = 280,000); K18 P301L tau heparin fibrillization, Alexa594 FP, 6 h; further: nearly all actives have a fitted effect of over 55% in size
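K18 P301L tau (15 uM unlabeled/0.24 uM Alexa 594-labeled, final) + compound + heparin 20 uM final; 100 mM NaOAc pH 7; 6 hr 37 C; ThT 30 uM final added, 1 hr RT; FP ex 555/em 632 nm.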
Tau fluor counter: Counterscreen qHTS for Inhibitors of Tau Fibril Formation, Fluorescence Polarization; Potency, µM (doses to about 57.7 µM); tau K18 P301L Alexa594 fluorescence, heparin fibrillization; AID 1463, 2008; actives 0.93% (n = 280,000); further: nearly all actives have a fitted effect of over 55% in size
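Human K18 P301L tau (15 uM unlabeled plus 0.24 uM Alexa 594-labeled, final) in 100 mM sodium acetate pH 7 was mixed with compound and 20 uM heparin and incubated 6 hr at 37 C.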
RORgamma inh: qHTS for inhibitors of ROR gamma transcriptional activity | Drosophila S2 Gal4-RORgamma UAS-luciferase reporter, 20 h | AID 2551, 2010 | actives 5.4% (n = 310,000) | Potency, µM (series often up to 53.6 µM), most hits filed as inhibitors | Nuclear receptor ROR-gamma (Mus musculus), P51450; further: nearly all actives have a fitted effect of over 60% in size
Target sequence (P51450 whole entry, looked up, the tested form may be a part): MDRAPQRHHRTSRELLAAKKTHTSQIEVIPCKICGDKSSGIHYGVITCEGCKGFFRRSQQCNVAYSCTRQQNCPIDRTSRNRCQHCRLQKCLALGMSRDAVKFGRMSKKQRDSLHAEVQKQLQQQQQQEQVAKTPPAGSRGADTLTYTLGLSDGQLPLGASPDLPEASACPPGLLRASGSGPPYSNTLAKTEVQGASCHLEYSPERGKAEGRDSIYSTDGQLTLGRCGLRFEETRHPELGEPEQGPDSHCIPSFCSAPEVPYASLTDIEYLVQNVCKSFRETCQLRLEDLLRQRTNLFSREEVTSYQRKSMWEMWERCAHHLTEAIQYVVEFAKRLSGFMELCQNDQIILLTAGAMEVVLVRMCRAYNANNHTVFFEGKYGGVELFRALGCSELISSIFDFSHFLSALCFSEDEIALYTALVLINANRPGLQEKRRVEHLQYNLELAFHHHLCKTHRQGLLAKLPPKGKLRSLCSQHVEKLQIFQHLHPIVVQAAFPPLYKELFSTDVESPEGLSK
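Schneider cells (Drosophila), stable Gal4 DBD–ROR gamma + UAS-luc; 1 hr cmpd preincubation; Cu2+ induction 700 uM final; 20 hr ambient; luminescence.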
Gal4-VP16 FLuc: VP16 counterscreen qHTS for inhibitors of ROR gamma transcriptional activity; actives 3.5% (n = 310,000); Drosophila S2 Gal4-VP16 UAS-luciferase, luminescence, 20 h; Potency, µM (top dose mostly 53.6 µM), hits mostly inhibitors; AID 2546, 2010;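 further: Gal4-VP16 expression switched on by copper sulfate through the metallothionein promoter; nearly all actives have a fitted effect of over 50% in size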
Tau fibril ThT: qHTS for Inhibitors of Tau Fibril Formation, Thioflavin T Binding; Microtubule-associated protein tau (Homo sapiens), P10636; recombinant tau K18 P301L (four-repeat tau fragment), heparin-induced fibrillization, ThT fluorescence; Potency, µM (series often up to 57.4 µM), actives largely listed as inhibitors; actives 2.1% (n = 270,000); further: nearly all actives have a fitted effect of over 55% in size
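Recombinant human tau K18 fragment […] carrying P301L, 15 uM unlabeled plus 0.24 uM Alexa 594-labeled, was fibrillized with 20 uM heparin in 100 mM sodium acetate pH 7 for 6 hr at 37 C; 30 uM ThT fluorescence read after 1 hr.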
Of the large screens only hits and unclear results are named; the others gave an inactive call; [ ] = remark or other dose. The call rests on the fitted dose curve; in most records, active means well fitted curve in the direction sought with a large enough effect; inconclusive means small, poorly fitted or top-dose-only effect, or another doubt; inactive means no such curve, though single readings can be large; an effect the other way counts as inactive or inconclusive.

COc1ccc(C(=O)Nc2nc3ccc(OC)cc3s2)cc1	RORgamma inh 1.41µM, Gal4-VP16 FLuc 4.47µM (no result: Tau fibril FP, Tau fluor counter, Tau fibril ThT)
O=c1c(-c2ccc(Cl)cc2)nc2cnc(N3CCNCC3)nc2n1Cc1cccs1	Gal4-VP16 FLuc inconclusive (no result: Tau fibril FP, Tau fluor counter, Tau fibril ThT)
COc1cccc(/C=N/NC(=O)c2ccncc2)c1OC(=O)c1ccc(Br)cc1	RORgamma inh 5µM, Gal4-VP16 FLuc 11µM (no result: Tau fibril FP, Tau fluor counter, Tau fibril ThT)
CCN(CC)S(=O)(=O)c1ccc(C(=O)Nc2nnc(CSC)o2)cc1	RORgamma inh 1.12µM, Gal4-VP16 FLuc 3.98µM
CC(=O)NCCNc1ncnc2ccc(-c3ccccc3C#N)cc12	none (no result: Tau fibril FP, Tau fluor counter, Tau fibril ThT)
O=C(CCN1CCCCC1)NNC(=S)NC(=O)c1ccc(Br)cc1	RORgamma inh 2µM, Gal4-VP16 FLuc 8.9µM
Cc1cc(C)n(-c2nc(C)nc(N)n2)n1	RORgamma inh 14µM
COc1ccc(C(=O)Nc2ccc(-c3nc4ncccc4o3)cc2C)cc1Br	Tau fibril ThT inconclusive (no result: RORgamma inh, Gal4-VP16 FLuc)
CC(/C=N/N1CCN(c2ccccc2)CC1)=C\c1ccco1	Tau fibril ThT inconclusive
CCOc1cccc(/C=N/Nc2nc(N3CCCC3)nc(N3CCCC3)n2)c1O	RORgamma inh inconclusive (no result: Tau fibril ThT)
CCCCCCCCCCCCCCCC(=O)OC[C@@H](COP(=O)([O-])OCC[N+](C)(C)C)OC(=O)CCCCCCCCCCCCCCC	none (no result: Tau fibril FP, Tau fluor counter, Tau fibril ThT)
Cc1ccc(C)c(S(=O)(=O)ON2C(=O)c3ccccc3C2=O)c1	RORgamma inh inconclusive, Gal4-VP16 FLuc 11.2µM, Tau fibril ThT inconclusive
CCOC(=O)c1cn[nH]c1NC(=S)Nc1ccc(Cl)cc1	RORgamma inh 2.82µM, Gal4-VP16 FLuc inconclusive
COc1cccc([C@@H]2Oc3ccc(Br)cc3C(=O)[C@H]2OC(=O)Nc2ccc(OC(F)F)cc2)c1	RORgamma inh inconclusive, Tau fibril ThT inconclusive
Cc1cc(C)c(-c2cc([C@H](C)O/N=C3/[C@H]4OC4[C@@H](O)[C@H]4[C@H]3CCn3c(=O)n(-c5ccccc5)c(=O)n34)on2)c(C)c1 (some centres not stated)	none
CC(C)=NNc1nc(-c2ccc([N+](=O)[O-])cc2)cs1	Tau fibril ThT 8.9µM
NC(=O)Cc1ccc(Nc2nnc(-c3ccccc3)c3ccccc23)cc1	RORgamma inh inconclusive, Gal4-VP16 FLuc 22µM
CCCCCSc1nnc2c(n1)[nH]c1c(C)cccc12	none (no result: RORgamma inh, Gal4-VP16 FLuc)
COc1cc(-c2nc3cnccn3c2Nc2ccc(C)cc2)ccc1O	Tau fluor counter inconclusive
Cc1cc(C)c(NC(=O)Cn2nnc(-c3nc(-c4ccccc4)no3)c2N)c(C)c1	none (no result: RORgamma inh, Gal4-VP16 FLuc)
CN(C)NC(=S)Nc1cccc(C(F)(F)F)c1	RORgamma inh 1µM, Gal4-VP16 FLuc 5.62µM
Cc1cccc(-n2c(-c3ccncc3)n[nH]c2=S)c1C	none
COc1ccc(O)c(CN2CCCC(N3CCc4ccccc4C3)C2)c1 (configuration not stated)	none (no result: Tau fibril FP, Tau fluor counter, Tau fibril ThT)
CC(C)(C)c1ccc(C2Sc3ccccc3NC3=C2C(=O)c2ccccc23)cc1 (configuration not stated)	Tau fibril FP inconclusive, Tau fluor counter 5.62µM[quencher] (no result: RORgamma inh, Gal4-VP16 FLuc)
COc1ccccc1OCC(=O)NNC(=S)NC(=O)c1ccco1	Gal4-VP16 FLuc inconclusive
CC(C)Oc1ccc(CNC(=O)c2ccc(NC(=O)N3CCSc4ncccc43)cc2)cc1	none (no result: RORgamma inh, Gal4-VP16 FLuc)
CCCCC(C)/C=C(C)/C=C(\C)C(=O)NC1=CC(O)(/C=C/C=C/C=C/C(=O)NC2=C(O)CCC2=O)C2OC2C1=O (configuration not stated)	RORgamma inh 0.56µM, Gal4-VP16 FLuc 1.3µM (no result: Tau fibril FP, Tau fluor counter, Tau fibril ThT)
Ic1ccc(N2CCN(Cc3c[nH]c4ncccc34)CC2)cc1	none (no result: RORgamma inh, Gal4-VP16 FLuc)
O=C(/C=C/c1cccc(Br)c1)c1ccc2c(c1)OCO2	none (no result: Tau fibril FP, Tau fluor counter, Tau fibril ThT)
O=C(N/N=C(\c1ccccc1)c1ccccn1)c1ccccc1Cl	RORgamma inh 0.71µM, Gal4-VP16 FLuc 1.1µM (no result: Tau fibril FP, Tau fluor counter, Tau fibril ThT)
Cc1cccc(N2CCN(C(c3ccc(F)cc3)c3nnc(-c4ccccc4)o3)CC2)c1C (configuration not stated)	Tau fibril ThT inconclusive (no result: RORgamma inh, Gal4-VP16 FLuc)
CC(Oc1ccccc1F)C(=O)NNC(=O)CCNC(=O)c1ccccc1Cl (configuration not stated)	none (no result: Tau fibril FP, Tau fluor counter, Tau fibril ThT)
CC(=O)C1=NN(c2ccc(Cl)cc2)C(c2ccc3c(c2)OCO3)N(C(C)=O)N1C (configuration not stated)	none
